Measurements as given in the supplement of paper PMC10338343.
± gives the standard deviation.

Tested on: MILI (PIWIL2) piRISC loaded with L1MC piRNA (26 nt)
Experiment: pre-steady-state target cleavage rate (min^-1); guide: L1MC piRNA 5'p-UAACUAAAUACUAUGCAAGCUGUAGG; MIWI and MILI are mouse PIWI proteins and EfPiwi is from a freshwater sponge; tags in brackets are library labels; higher = faster piRNA-guided slicing of the target
Outline: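 In Cleave-'n-Seq, a transcribed, DNA-blocked target RNA library (0.1 nM) was combined with 1 nM active affinity-purified piRISC bearing one synthetic guide, with or without 500 nM GTSF1 partner protein. Reactions ran in HEPES–potassium acetate buffer at 33 °C for 0–8 or 0–960 min. Uncleaved targets were sequenced and normalised to depth and to weakly complementary targets, three trials were pooled, and k3 was capped at 0.0001 min^-1. The pre-steady-state cleavage rate was obtained by fitting a burst-and-steady-state model.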

[1] = auxiliary factor: 500 nM mouse GTSF1
[2] = auxiliary factor: none (no GTSF1)

Sequence	pre-steady-state target cleavage rate [1]	pre-steady-state target cleavage rate [2]
UCCUGGAUGUGGUUGCAUACUAUUUAGUUA	0.0175 ± 0.0072	0.00525 ± 0.0036
UCCUGGAUGUCCAUGCAUAGUAUAUAGUUA	0.0181 ± 0.0064	0.00373 ± 0.0026
UCCUGGAACAGCUUGCAAUGUAUUUAGUUA	0.0726 ± 0.0083	0.00437 ± 0.002
UCCUGGAACAGCUUGCAUAGUAUCUUAGUUA	0.267 ± 0.022	0.00791 ± 0.0019
UCCUGGAUGUCGAUGGCAUAGUAUUUAGUUA	0.0677 ± 0.014	0.00792 ± 0.003
UCCUGGAACAGCCUGCAUAGUAUUUAGUUA	0.247 ± 0.012	0.00896 ± 0.0029
UCCUGGAUGUGCUUGCAUUGUAUAUAGUUA	0.0696 ± 0.012	0.00543 ± 0.0026
UCCUGGAUGUGCUUGCUUACUAUUUAGUUA	0.0117 ± 0.005	0.00477 ± 0.0024
UCCUGGAACAGCUAGGAUAGUAUUUAGUUA	0.26 ± 0.016	0.00746 ± 0.002
UCCUGGAUGAGCUUGCUUUGUAUUUAGUUA	0.0408 ± 0.01	0.00403 ± 0.0028
UCCUGGUACAGCUUGCAUAGUUAUUUAGUUA	0.0143 ± 0.0076	0.00549 ± 0.0044
UCCUGGAUGUCGUUGCAUAGUAUUUAGUCA	0.146 ± 0.024	0.00639 ± 0.002
UCCUGGAUGUCGUUGCAUAGUGUUUAGUUA	0.0461 ± 0.01	0.00452 ± 0.0029
UCCUGGAUGUGCUUGCAUAGUGAUUUAGUUA	0.00833 ± 0.0042	0.007 ± 0.0031
UCCUGGAACAGCUUGGUAAGUAUUUAGUAA	0.11 ± 0.017	0.00425 ± 0.0016
UCCUCCUACAGCUUGCUAUGUAUUUAGUUA	0.0502 ± 0.011	0.00506 ± 0.0018
UCCUGGAUGUGCUUGCUAAGUAUUUAGUUA	0.0146 ± 0.0062	0.00546 ± 0.0023
UCCUGGAUGUGGUUGGAUAGUAUUUAGUUA	0.109 ± 0.019	0.00858 ± 0.0028
UCCUGGAUGUCGUUGCAUAGUAUUUAGUGA	0.193 ± 0.034	0.00426 ± 0.0027
UCCUGGUACAGGUUGCAUAGUAAUUAGUUA	0.325 ± 0.041	0.00664 ± 0.0029
UCCUGGAACAGCUUGCAUAGUAUUUAGUAA	0.247 ± 0.021	0.00459 ± 0.002
UCCUGCUACAGCUUGCAUAAUAUUUAGUUA	0.363 ± 0.034	0.00537 ± 0.0019

Sequence	pre-steady-state target cleavage rate [1]	pre-steady-state target cleavage rate [2]
UCCUGCUACACCUUGCAAAGUAUUUAGUUA	0.106 ± 0.0086	0.00675 ± 0.0025
UCCUGGAUGUUCUUGCAUAGUAUUUAGUUA	0.0709 ± 0.01	0.0115 ± 0.003
UCCUGGAUGUCCUUGCAUACAUUUUAGUUA	0.00731 ± 0.0047	0.00422 ± 0.0019
UCCUGGAUGAGGAUGCAUAGUAUUUAGUAA	0.116 ± 0.029	0.00444 ± 0.002
UCCUGGUACACGAUGCAUAGUAUUUAGUUA	0.252 ± 0.058	0.00395 ± 0.0035
UCCUGGAUGUGGUUGCAUUGUAUUUAGUUA	0.0353 ± 0.0089	0.00721 ± 0.0036
UCCUGGAUGUCCUUGCAUUGUAUUAAGUUA	0.0479 ± 0.012	0.00424 ± 0.0019
UCCUGGAACUGCUUGCAUAGUAUUUACUUA	0.0984 ± 0.027	0.00292 ± 0.0023
UCCUGGAUGUCGAUGCAUAGUAUUUACGUUA	0.158 ± 0.033	0.00337 ± 0.0029
UCCUGCUACAGCUUGCAUUGUUUUUAGUUA	0.0212 ± 0.007	0.00289 ± 0.0028
UCCUGGAUGUGCUUGCAUUGUUUUUAGUUA	0.00733 ± 0.005	0.00335 ± 0.0032
UCCUGGAUCAGCUUGCUAGUAUUUAGUUA	0.0105 ± 0.0043	0.00365 ± 0.0022
UCCUGGAUGUCGUUGCAUAGUAUUUAGUUG [g2:g18:cont:t1G]	0.1 ± 0.016	0.00688 ± 0.003
UCCUGGAUGUCGAAGCAUAGUAUUUAAGUUA	0.064 ± 0.0095	0.00425 ± 0.0022
UCCUGGAUGUCCUUGCAUAGAUUUUAGUUA	0.0121 ± 0.0046	0.00402 ± 0.0018
UCCUGGAUGUCGAAGCAUAGUAUCUAGUUA	0.0263 ± 0.0077	0.00418 ± 0.0019
UCCUGGAUGUCCUUGCAUAGUAUUUAGUGA	0.0966 ± 0.018	0.00382 ± 0.0024
UCCUCCUAGAGCUUGCAUUGUAUUUAGUUA	0.213 ± 0.012	0.00709 ± 0.0021
UCCUGGAUGAGCAUGCAUAGUAUUUACUUA	0.122 ± 0.029	0.00352 ± 0.0028
UCCUGGAUGUCGUUGCAUAGUAUUUAGUAA	0.191 ± 0.03	0.00351 ± 0.0029
UCCUCCUUCAGCUUGCAUAGUAAUUAGUUA	0.211 ± 0.021	0.00503 ± 0.002
UCCUGGAUCAGCUUGCAUUGUAUUUUGUUA	0.1 ± 0.019	0.00344 ± 0.0026

Sequence	pre-steady-state target cleavage rate [1]	pre-steady-state target cleavage rate [2]
UCCUGGUACAGCUUGCUUUGUAUUUAGUUA	0.123 ± 0.017	0.0068 ± 0.0025
UCCUGGAUCACCUUGCUUAGUAUUUAGUUA	0.176 ± 0.025	0.008 ± 0.0023
UCCUCCUACAGCUUUGCAUAGUAUUUAGUUA	0.291 ± 0.017	0.00758 ± 0.0021
UCCUGGAUGUCCUUGCAUAGUAUUCUAGUUA	0.1 ± 0.022	0.00384 ± 0.0034
UCCUGGUACAGCUUCGUUAGUAUUUAGUUA	0.128 ± 0.013	0.00406 ± 0.0022
UCCUGCUACAGCUUUGCAUAGUAUUUAGUUA	0.263 ± 0.02	0.00559 ± 0.0027
UCCUCCUACAGCUUGCAUUGAAUUUAGUUA	0.0267 ± 0.008	0.00236 ± 0.0021
UCCUGGAUGUGCAUGCAUAGUAUUUAGUAA	0.121 ± 0.017	0.00467 ± 0.0026
UCCUGGAUGUCCUUGGAUAGUAUUUAGUAA	0.121 ± 0.019	0.00376 ± 0.0019
UCCUGGUACUGCUUGCAUAGUUUUUAGUUA	0.0403 ± 0.012	0.00996 ± 0.0046
UCCUGGAUGUGCAUGCAUUGUAUUUAGUUA	0.0212 ± 0.0051	0.00604 ± 0.0024
UCCUCCUACAGUCUUGCAUAGUAUUUAGUUA	0.252 ± 0.018	0.00736 ± 0.0023
UCCUGGAUGUCGUAGCAUAGUAUAUAGUUA	0.0653 ± 0.016	0.0048 ± 0.0023
UCCUGGAUGUCGUUGCAUAGUCUUUAGUUA	0.0286 ± 0.0084	0.00414 ± 0.0025
UCCUGGAUGUGCUUGCAUAGUAAUUUAGUUA	0.0286 ± 0.01	0.0056 ± 0.0026
UCCUGGAUGUCGAAGCAUAGUAAUUUAGUUA	0.0148 ± 0.0051	0.0059 ± 0.0018
UCCUGGUACAGCUUGCAUAUAUUUAGUUA	0.035 ± 0.011	0.00493 ± 0.0024
UCCUGGAACAGCUUGCAUUGUUUUUAGUUA	0.0144 ± 0.0059	0.00334 ± 0.0023
UCCUGGUACAGCUUGGUUAGUAUUUAGUAA	0.159 ± 0.038	0.01 ± 0.0031
UCCUGGAUGUCGUUGCAUAGUUAUUUAGUUA	0.00477 ± 0.0039	0.00324 ± 0.003
UCCUGCUACAGGUUGCAUAGUUUUUAGUUA	0.0345 ± 0.007	0.0063 ± 0.0021
UCCUGGAUGAGCUUGCAUAGUAUUUAGUAUA	0.218 ± 0.028	0.00501 ± 0.0033
